Experimental data published in PubChem BioAssay AID777 (Sanford-Burnham Center for Chemical Genomics, 2007).
The whole screen tested about 96,000 compounds, of which about 19,000 (20%) were called active. Not all results are given here. A number with no mark means an inactive call.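 Rule for the calls: active = blocking of liver enzyme CYP2C9 beyond about 50% at 5 µM (limit read from the data); inactive = the rest.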

target: Cytochrome P450 2C9 (Homo sapiens) (UniProt P11712); experiment: blockers of cytochrome P450 2C9 activity – biochemical, luminescence, ADME assay, primary screen (AID 777); settings: CYP2C9 Supersomes, luciferin-H conversion, at 5 µM, active compounds read high
Sequence (P11712 whole entry, looked up): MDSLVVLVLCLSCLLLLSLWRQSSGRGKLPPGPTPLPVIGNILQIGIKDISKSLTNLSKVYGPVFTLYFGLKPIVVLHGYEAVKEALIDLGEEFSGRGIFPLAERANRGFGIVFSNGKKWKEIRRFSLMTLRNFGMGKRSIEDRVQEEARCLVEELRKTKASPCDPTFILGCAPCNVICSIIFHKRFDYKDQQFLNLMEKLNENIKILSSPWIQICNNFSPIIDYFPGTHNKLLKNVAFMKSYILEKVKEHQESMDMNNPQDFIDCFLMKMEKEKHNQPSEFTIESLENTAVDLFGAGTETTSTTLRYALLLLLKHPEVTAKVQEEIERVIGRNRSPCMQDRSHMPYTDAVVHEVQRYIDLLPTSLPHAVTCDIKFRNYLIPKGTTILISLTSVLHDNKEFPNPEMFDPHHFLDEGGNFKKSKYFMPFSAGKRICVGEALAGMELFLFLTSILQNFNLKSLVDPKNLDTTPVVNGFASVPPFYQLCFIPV

Row | SMILES | inhibition
1 | CCOC(=O)NC(C(F)(F)F)(C(F)(F)F)P(=O)(c1ccccc1)c1ccccc1 | -2.2%
2 | Cc1ccc(-c2csc(N(Cc3ccco3)C(=O)c3cccs3)n2)cc1 | 91.6% (active)
3 | Cc1ccccc1C(OCC(O)CN1CCCCC1CCO)c1ccccc1 (stereo not given) | -0.6%
4 | O=C(CN1CCN(C(=O)c2cccc(F)c2)CC1)Nc1ccccc1F | 27.5%
5 | COc1cccc(OC)c1OCCN1CCN(C(=O)c2ccco2)CC1 | -24.9%
6 | Cc1cccc(S(=O)(=O)CC(=O)Nc2nc(-c3ccccc3)cs2)c1 | 91.4% (active)
7 | CSc1ccc(S(=O)(=O)NCc2ccc(Cl)cc2)cc1 | -49.2%
8 | CC(NC(=O)c1ccco1)C(=O)Nc1nc(-c2ccccn2)cs1 (stereo not given) | 9.7%
9 | CS(=O)(=O)Nc1cccc(C2=NN(S(=O)(=O)c3ccccc3)C(c3cccs3)C2)c1 (stereo not given) | 89.1% (active)
10 | O=C(/C=C/Nc1ccccc1OC(F)(F)F)C(F)(F)F | 5.5%
11 | CCOc1cc(C)c(Cl)cc1S(=O)(=O)n1nnc2ccccc21 | 39.1%
12 | COc1ccccc1C(=O)Oc1ccc(N2C(=O)CCC2=O)cc1 | -113%
13 | COc1ccc(/C=N/Nc2nc3ccccc3o2)cc1OC | -48.5%
14 | COc1ccccc1Oc1ccc(S(=O)(=O)Nc2cccnc2)cc1 | 84.9% (active)
15 | O=C(CN1CCN(c2nc(-c3ccccc3)cs2)CC1)NCc1ccc2c(c1)OCO2 | 91.4% (active)
16 | O=C(Nc1ccc(Cl)cc1)N1CCc2[nH]c3ccccc3c2C1 | 14.2%
17 | O=C(NCCN1CCN(Cc2ccccc2)CC1)c1cc2c(=O)[nH]c3ccccc3c2s1 | 31%
18 | Cc1cc(NC(=O)COc2ccc(Cl)cc2Cl)n(CCC#N)n1 | 16.2%
19 | N#Cc1ccc(-c2ccc(Cl)cc2)nc1Oc1ccc(F)cc1 | 6.8%
20 | COC(=O)c1ccc(CN(c2ccccc2OC)S(=O)(=O)c2cccs2)o1 | 94.6% (active)
21 | CC(C)C[C@@H](N)c1nnc(SCC(=O)c2ccc(Cl)cc2)o1 | 49.8%
22 | COc1cccc(N2CCN(C3CC(=O)N(c4ccc(Cl)cc4)C3=O)CC2)c1 (stereo not given) | 11.2%
23 | O=C(CCN1C(=O)C2C3C=CC(C3)C2C1=O)Nc1ccccc1F (stereo not given) | -2.2%
24 | Cc1cccc(C(=O)NCCCN2CCCC2=O)c1 | -4%
25 | COc1ccc(OC)c(/C=N/NC(=O)CSc2nnc(C)n2-c2ccccc2)c1 | 20.2%

Row | SMILES | inhibition
26 | Cc1noc(C)c1S(=O)(=O)Nc1ccc(C(=O)O)cc1 | 1.8%
27 | CC(=O)Nc1ccc(S(=O)(=O)N2CCC(N(C)CCC(C)C)CC2)cc1 | 19.4%
28 | CC(C)(CSc1nncn1/N=C/c1ccco1)NS(=O)(=O)c1ccc(Cl)cc1 | 61.2% (active)
29 | Cn1nc([N+](=O)[O-])nc1Sc1ccc(C(C)(C)C)cc1 | 12.1%
30 | CCCOc1ccc(N2CC(C(=O)Nc3ccccn3)CC2=O)cc1 (stereo not given) | 8.9%
31 | O=C(Nc1ccc(N2CCN(C(=O)c3ccccc3)CC2)c(Cl)c1)c1cccnc1 | 31.6%
32 | Cc1ccc(C(c2nnnn2C(C)(C)C)N2CCc3ccccc3C2)cc1 (stereo not given) | -5.7%
33 | CC1(C)SC2c3ccccc3C(=O)N2[C@@H]1C(=O)NCc1ccco1 (stereo not given in full) | 57.9% (active)
34 | O=[N+]([O-])c1cccc(-c2nnc3c4ccccc4c4ccccc4n23)c1 | 11.9%
35 | O=C(Cn1c(-c2cncs2)nc2ccccc21)NC1CCCC1 | 2.4%
36 | CCc1c(C)nc2cc(-c3cccs3)[nH]n2c1=O | 30.3%
37 | O=C(NNC(=O)c1cccnc1)Nc1ccccc1 | -10.1%
38 | CCOc1ccc(NC(=O)N(CCC(C)C)C(C)c2ccco2)cc1 (stereo not given) | 43.6%
39 | O=C(COC(=O)C12CC3CC(CC(C3)C1)C2)NCc1ccco1 | 35.4%
40 | Cc1cccc(NC(=O)CSc2nnc(-c3ccco3)o2)c1 | 29.1%
41 | Cc1c(C#N)c(NC(=O)c2ccccc2)n(Cc2ccccc2)c1C | 60.7% (active)
42 | COc1ccc(NC(=O)ON=C2c3ccccc3-c3ccccc32)cc1 | 16%
43 | N#Cc1c(N)n(CCOC(=O)c2ccc(Cl)cc2)c2nc3ccccc3nc12 | 14.9%
44 | CN(CCc1ccccn1)S(=O)(=O)c1ccc2c3c(cccc13)C(=O)N2 | 70.5% (active)
45 | O=C(NCc1ccco1)c1cc(-c2cccnc2)nc2ccc(Cl)cc12 | 17.9%
46 | c1cncc(-c2nnc3n2C2(CCCCC2)Cc2ccccc2-3)c1 | 11.2%
47 | CC(C)c1ccc(NC(=O)NC2CCCCC2)cc1 | -33.8%
48 | CC(=O)N(CC1CCCO1)C1(C(=O)NC2CCCC2)CCCCC1 (stereo not given) | -7.3%
49 | CC(C)(C)NC(=O)Cn1cnc([N+](=O)[O-])n1 | -14.1%
50 | O=C(OCc1cc2ccccc2[nH]c1=O)c1cccnc1 | 12.7%

Row | SMILES | inhibition
51 | CCCC1NC(=O)NC(C)=C1C(=O)OCC (stereo not given) | 39.8%
52 | COc1ccc(CNC(=O)c2cc3c(=O)n4ccccc4nc3n(CC3CCCO3)c2=N)cc1 (stereo not given) | 9.5%
53 | Cc1ccc2nc(SC(C)C(=O)NCc3ccco3)[nH]c2c1 (stereo not given) | 44.2%
54 | O=C(CS(=O)(=O)c1cn(Cc2ccc(Cl)cc2)c2ccccc12)N1CCOCC1 | 41%
55 | O=C(Nc1ncccn1)c1cccs1 | -3.3%
56 | Cc1nc2ncnn2c(C)c1CCC(=O)N1CCN(C(=O)c2ccco2)CC1 | -8.6%
57 | CC1=C(C(=O)Nc2ccccc2)C(c2ccco2)C(C#N)=C(SCC(N)=O)N1 (stereo not given) | 5.8%
58 | c1ccc(CSc2ncnc3c2sc2nc(N4CCOCC4)c4c(c23)CCCC4)cc1 | 10.4%
59 | Cc1cccc(NC(=O)Nc2cccc(Oc3c(F)c(F)c(F)c(F)c3F)c2)c1 | 20.6%
60 | CC1CCc2c(sc(NC(=O)c3ccc(Cn4cc(Br)cn4)o3)c2C(N)=O)C1 (stereo not given) | 81.5% (active)
61 | CCN1CCN(Cc2nc3c(c(=O)n(C)c(=O)n3C)n2CC(=O)c2ccccc2)CC1 | 29.8%
62 | COc1ccc(NC(=O)Nc2ccc3nsnc3c2)cc1 | 23.7%
63 | O=C(Nc1ncc2c(n1)-c1ccccc1OC2)c1ccc(Cl)cc1 | 25.3%
64 | COc1ccc(N2CCN(C(=O)CSc3nc4cc(OC)c(OC)cc4cc3C#N)CC2)cc1 | 26.1%
65 | c1cc(-c2nn[nH]n2)ccc1CN1CCCCC1 | -10.5%
66 | O=S(=O)(NC1CCCCC1)c1ccc(F)c2ccccc12 | 53.4% (active)
67 | COc1ccc(-c2nc3ccccc3n2CCC(C)C)cc1OC | 59.6% (active)
68 | CCC(c1nnnn1Cc1ccco1)N(Cc1cc2cc(OC)ccc2[nH]c1=O)C1CCCCC1 (stereo not given) | 58.2% (active)
69 | Cc1cccc(C)c1-n1c(C)cc(/C=C2\C(=O)NN(c3ccccc3)C2=O)c1C | 41.5%
70 | CCS(=O)(=O)NCCc1ccc(OC)c(OC)c1 | 0.1%
71 | O=C(CSc1nnc(Cc2ccccc2)n1-c1ccccc1)N1CCOCC1 | 3.8%
72 | CC(=O)Nc1ccc(S(=O)(=O)NCCc2ccccc2)cc1 | 49.5%
73 | COc1ccc(NC(=O)CC2COc3ccccc3O2)c(OC)c1 (stereo not given) | 5.9%
74 | O=C(CCCN1C(=O)CSc2ncccc21)N1CCN(c2cccc(C(F)(F)F)c2)CC1 | 31.1%
75 | Cc1ccc(C(C)C)c(OCc2nnc(SCC(=O)Nc3nccs3)n2C)c1 | 3.8%

Row | SMILES | inhibition
76 | Cn1c2c(c(=O)n(C)c1=O)[C@@H]1c3c(ccc4ccccc34)OC[C@@H]1CO2 | 18.4%
77 | COc1ccccc1Nc1ncc(C(C)=O)c(C)n1 | 18.7%
78 | COc1ccc2nc(N3CCCC(O)C3)c(C#N)cc2c1 (stereo not given) | 63.9% (active)
79 | COc1ccc(C(=O)Cc2cnn(-c3ccccc3)c2)c(O)c1 | 5%
80 | Cc1cc(C)n(C(=O)c2ccc(C)c(S(=O)(=O)N3CCOCC3)c2)n1 | 66.3% (active)
81 | Cc1ccc(SCC(=O)c2cc(C)c(OC(=S)N(C)C)c(C)c2)cc1 | 58.6% (active)
82 | COc1ccccc1NC1=NC(c2ccc(Cl)cc2)N=C(N)N1 (stereo not given) | -7.5%
83 | CN1CCN(S(=O)(=O)c2ccc3[nH]cc(C(=O)O)c(=O)c3c2)CC1 | 2.4%
84 | CCCCN(CC)C(=O)CN(C)S(=O)(=O)c1cccc2nsnc12 | 16.6%
85 | CCS(=O)(=O)Nc1ccc(C2=NN(S(=O)(=O)c3ccc(F)cc3)C(c3ccco3)C2)cc1 (stereo not given) | 87.7% (active)
86 | CCOC(=O)N1CCN(S(=O)(=O)c2cc3c(cc2C)NC(=O)CO3)CC1 | -21.5%
87 | CC1=C(C(=O)OCc2ccccc2)C(c2ccco2)n2ncnc2N1 (stereo not given) | 17.6%
88 | CN(C)CCNC(=O)C(C(=O)c1ccccc1)n1ccccc1=O (stereo not given) | -3.6%
89 | CCCCNCc1ccc(SC)cc1 | 4.1%
90 | Cc1ccc(N(CC(O)CN2CCCC2)S(=O)(=O)c2ccccc2)cc1 (stereo not given) | 27.2%
91 | CCCc1nc2ccccc2c(=O)n1/N=C/c1ccc(O)c(O)c1 | 85.3% (active)
92 | Cn1c(CCN2CCCCCC2)nc2cc(NC(=O)Nc3ccccc3)ccc21 | -0.2%
93 | COc1ccccc1NC(=S)NC(=O)C(C)C | 12.2%
94 | Cc1ccsc1C(=O)OCC(=O)c1cc(C)n(CC2CCCO2)c1C (stereo not given) | -70.9%
95 | Cn1c(CN2CCOCC2)nc2cc(NC(=O)c3ccc(Cl)cc3)ccc21 | 10.4%
96 | CCN(CC)P(=O)(/C(Cl)=C\Nc1c(C)n(C)n(-c2ccccc2)c1=O)N(CC)CC | -8.4%
97 | CS(=O)(=O)N(CC(=O)NCc1ccco1)c1ccc2c(c1)OCO2 | 2.2%
98 | Cc1ccc(C2(c3ccc(C)cc3)NC(=O)N(Cc3c(C)noc3C)C2=O)cc1 | 60.8% (active)
99 | CC(CCO)Nc1nc2c([nH]1)c(=O)n(C)c(=O)n2C (stereo not given) | 19.8%
100 | O=C(O)CSC(NC(=O)c1cccnc1)(C(F)(F)F)C(F)(F)F | 3.1%
